Experimental data from ChEMBL document CHEMBL3433997, “St. Jude Leishmania screening dataset” (2016).
Where “and” joins values, the source holds several entries; their conditions need not be identical. Equal values may be shown once.

What follows are molecules tested against Solute carrier family 2, facilitated glucose transporter member 1 (Homo sapiens) (UniProt P11166) (assay: ST_JUDE_LEISH: Cytotoxicity at 2uM final concentration against transgenic Leishmania Mexicana promastigotes LmGLUT1 that are glucose transport deficient and complemented with the human glucose transporter GLUT1. Activity is measured by DNA content using SYBR green in vitro).
Assay type: functional

Chain of Solute carrier family 2, facilitated glucose transporter member 1 (Homo sapiens) (P11166 whole entry): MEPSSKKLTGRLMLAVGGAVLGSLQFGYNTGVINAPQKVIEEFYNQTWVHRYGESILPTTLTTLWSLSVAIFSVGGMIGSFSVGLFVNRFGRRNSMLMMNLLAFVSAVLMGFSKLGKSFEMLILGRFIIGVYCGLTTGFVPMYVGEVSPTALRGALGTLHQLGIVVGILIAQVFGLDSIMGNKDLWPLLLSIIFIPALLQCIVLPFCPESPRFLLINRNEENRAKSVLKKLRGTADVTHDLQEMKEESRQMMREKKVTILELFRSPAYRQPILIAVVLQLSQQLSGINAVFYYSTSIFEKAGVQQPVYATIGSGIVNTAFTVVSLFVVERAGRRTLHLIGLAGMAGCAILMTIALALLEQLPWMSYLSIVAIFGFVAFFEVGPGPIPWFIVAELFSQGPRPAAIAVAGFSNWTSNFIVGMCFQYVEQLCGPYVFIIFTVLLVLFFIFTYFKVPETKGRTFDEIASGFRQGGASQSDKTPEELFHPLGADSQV

Structure (SMILES)	inhibition
COCCNCc1cccc(-c2ccc(CN(C(=O)Nc3ccccc3)C3CCN(Cc4ccccc4)CC3)cc2)c1	2.81%
Fc1ccc(N(c2nc(-c3cc(F)cc(C(F)(F)F)c3)cs2)C2CCNCC2)cc1	-1.03%
CCCCC1(NC(=O)[C@H](CC(C)C)Nc2ccc(C#N)c3ccccc23)CCCCC1	1.12%
COc1ccc(-c2ccccc2)cc1NC(=S)NC1CCC(CN2CCC(c3c[nH]c4ccccc34)CC2)CC1 (stereo not given)	3.8% and 4.09%
COC(=O)c1ccc(CC(C)NCC(O)c2cccc(C(F)(F)F)c2)c(Cl)c1 (stereo not given)	2.55%
COc1cc2nc(N(C)C3CCN(Cc4ccccc4)CC3)nc(N)c2cc1OC	69.8%
COc1cccc(C(=O)C2CC2CN2CC=C(c3c[nH]c4ccc(OC)nc34)CC2)c1 (stereo not given)	0.65%
CC(C)/C(=C(/F)CN1C(=O)C(NC(=O)c2cc3ccccc3[nH]2)C(=O)N(c2ccccc2)c2ccccc21)c1ccccc1 (stereo not given)	-0.35%
O=C(Cc1cc(=O)oc2cc(O)ccc12)N1CCC(CN2CCC(c3c[nH]c4ccccc34)CC2)CC1	4.12%
CC(=O)N(Cc1cccc(-c2cccc(CNCc3ccc4c(c3)OCO4)c2)c1)C1CCN(Cc2ccccc2)CC1	6.88%
Cc1ccc(C[C@@H](C)NC[C@H](O)c2cccc(C(F)(F)F)c2)cc1	3.18%
O=C(NC1CCC(CN2CCC(c3c[nH]c4ccccc34)CC2)CC1)c1cc(-c2ccccc2Cl)n(-c2cccc(Cl)c2)n1 (stereo not given)	3.93%
COC(=O)c1ccc(CC(C)NCC(O)c2cccc(OCc3ccccc3)c2)cc1 (stereo not given)	7.34%
CC(C)(C)c1cc(/C=C/C(=O)NC2CCC(CN3CCC(c4c[nH]c5ccccc45)CC3)CC2)cc(C(C)(C)C)c1O (stereo not given)	2.87% and 2.94%
Oc1ccc(Cl)cc1CN1CCC(CCOC(c2ccccc2)c2ccc(Cl)cc2)CC1 (stereo not given)	46.7%
CC[C@H]1CN2CCc3cc(OC)c(OC)cc3[C@@H]2C[C@@H]1C[C@H]1NCCc2c1cc(OC)c(O)c2I	93.9%
CC[C@H]1CN2CC[C@H]1C[C@H]2[C@H](O)c1cc(Cl)nc2ccc(OC)cc12	2.23%
COCCNCc1cccc(-c2ccc(CN(C(=O)NC3CCCCC3)C3CCN(Cc4ccccc4)CC3)cc2)c1	7.28%
COCCNCc1cccc(-c2cccc(CN(C(=O)Nc3ccccc3)C3CCN(Cc4ccccc4)CC3)c2)c1	3.2%
Cc1cc(N(C)C2CCN(C)CC2)nc(Nc2ccc(Br)cc2)n1	3.64%

Structure (SMILES)	inhibition
Cc1cc(NC(=O)[C@@H](Nc2ccc(C#N)c3ccccc23)C2CCCCC2)ccc1F	-1.97%
COc1ccc(OC)c(CNCC(O)c2cc(C(F)(F)F)cc(C(F)(F)F)c2)c1 (stereo not given)	5.31%
O=C(Cc1c(-c2ccccc2)[nH]c2ccccc12)NC1CCC(CN2CCC(c3c[nH]c4ccccc34)CC2)CC1 (stereo not given)	4.32%
CN(c1cc(NC(=O)c2ccc(F)cc2)ccn1)C1CCN(Cc2cccc(F)c2)CC1	2.51%
CN(C(=O)OCc1ccccc1)C1CCC(CCN2CCC3(CC2)C(=O)NCN3c2cccc(C(F)(F)F)c2)(c2ccccc2)CC1 (stereo not given)	2.48%
O=C(/C=C/c1ccc(Cl)c(Cl)c1)N1CCC(CN2CCC(c3c(Br)[nH]c4ccccc34)CC2)CC1	2.44%
Cc1ccc(CC(C)NC[C@H](O)c2cccc(Cl)c2)cc1 (stereo not given in full)	1.71% and 1.19%
O=C(/C=C/c1ccc(Cl)c(Cl)c1)Nc1cccc(CN2CCC(c3c[nH]c4ccc(O)cc34)CC2)c1	0.9%
Cn1cc(CN2CCC(CCOC(c3ccccc3)c3ccccc3)CC2)cn1	12.3%
CNC(=O)c1ccc2[nH]cc(C3CCN(CC4CCC(NC(=O)/C=C/c5ccccc5Cl)CC4)CC3)c2c1 (stereo not given)	10.8%
O=C(CC1CCCC1)N(CC1CCN(Cc2ccc(C(F)(F)F)cc2)CC1)c1ccc(N2CCOCC2)c(F)c1	13.5%
Cc1ccc(CC(C)NCC(O)c2cccc(C(F)(F)F)c2)cc1F (stereo not given)	6.67%
O=C(NC1CCC(CN2CCC(c3c[nH]c4ccccc34)CC2)CC1)c1[nH]c(=O)[nH]c(=O)c1F (stereo not given)	-0.09%
CC[C@H]1CN2CC[C@@H]1C[C@H]2[C@H](O)c1cc(N2CCC(O)(c3ccc(Cl)cc3)CC2)nc2ccc(OC)cc12	6.73%
O=C(/C=C/c1ccc(Cl)c(Cl)c1)N1CCC(CN2CCC(c3c[nH]c4ccc(NS(=O)(=O)c5cccs5)cc34)CC2)CC1	6.53%
Cc1[nH]c2ccc(NS(C)(=O)=O)cc2c1C1CCN(CC2CCN(C(=O)/C=C/c3ccc(Cl)c(Cl)c3)CC2)CC1	-0.42%
COc1nc(N)ncc1C(=O)NC1CN2CCC1CC2 (stereo not given)	7.43%
CC[C@H]1CN2CCc3cc(OC)c(OC)cc3[C@@H]2C[C@@H]1C[C@H]1NCCc2c1cc(OC)c(OC)c2Br	88%
O=C(/C=C/c1ccc(Cl)c(Cl)c1)N1CCC(CN2CCC(c3c[nH]c4cc5c(cc34)OCO5)CC2)CC1	5.54%
O=C(/C=C/c1cccs1)NC1CCC(CN2CCC(c3c[nH]c4ccccc34)CC2)CC1 (stereo not given)	4.14%

What follows are molecules tested against Hexose transporter 1 (Plasmodium falciparum) (UniProt O97467) (assay: ST_JUDE_LEISH: Cytotoxicity at 2uM final concentration against transgenic Leishmania Mexicana promastigotes LmPfHT that are glucose transport deficient and complemented with the Plasmodium falciparum hexose transporter. Activity is measured by DNA content using SYBR green in vitro).
Assay type: functional

Structure (SMILES)	inhibition
COCCNCc1cccc(-c2ccc(CN(C(=O)Nc3ccccc3)C3CCN(Cc4ccccc4)CC3)cc2)c1	0.8%
Fc1ccc(N(c2nc(-c3cc(F)cc(C(F)(F)F)c3)cs2)C2CCNCC2)cc1	-0.75%
CCCCC1(NC(=O)[C@H](CC(C)C)Nc2ccc(C#N)c3ccccc23)CCCCC1	4.9%
COc1ccc(-c2ccccc2)cc1NC(=S)NC1CCC(CN2CCC(c3c[nH]c4ccccc34)CC2)CC1 (stereo not given)	2.57% and 3.78%
COC(=O)c1ccc(CC(C)NCC(O)c2cccc(C(F)(F)F)c2)c(Cl)c1 (stereo not given)	2.18%
COc1cc2nc(N(C)C3CCN(Cc4ccccc4)CC3)nc(N)c2cc1OC	46.7%
COc1cccc(C(=O)C2CC2CN2CC=C(c3c[nH]c4ccc(OC)nc34)CC2)c1 (stereo not given)	1.41%
CC(C)/C(=C(/F)CN1C(=O)C(NC(=O)c2cc3ccccc3[nH]2)C(=O)N(c2ccccc2)c2ccccc21)c1ccccc1 (stereo not given)	-0.22%
O=C(Cc1cc(=O)oc2cc(O)ccc12)N1CCC(CN2CCC(c3c[nH]c4ccccc34)CC2)CC1	5.46%
CC(=O)N(Cc1cccc(-c2cccc(CNCc3ccc4c(c3)OCO4)c2)c1)C1CCN(Cc2ccccc2)CC1	7.09%
Cc1ccc(C[C@@H](C)NC[C@H](O)c2cccc(C(F)(F)F)c2)cc1	3.1%
O=C(NC1CCC(CN2CCC(c3c[nH]c4ccccc34)CC2)CC1)c1cc(-c2ccccc2Cl)n(-c2cccc(Cl)c2)n1 (stereo not given)	2.86%
COC(=O)c1ccc(CC(C)NCC(O)c2cccc(OCc3ccccc3)c2)cc1 (stereo not given)	7.31%
CC(C)(C)c1cc(/C=C/C(=O)NC2CCC(CN3CCC(c4c[nH]c5ccccc45)CC3)CC2)cc(C(C)(C)C)c1O (stereo not given)	0.49% and 5.11%
Oc1ccc(Cl)cc1CN1CCC(CCOC(c2ccccc2)c2ccc(Cl)cc2)CC1 (stereo not given)	25.3%
CC[C@H]1CN2CCc3cc(OC)c(OC)cc3[C@@H]2C[C@@H]1C[C@H]1NCCc2c1cc(OC)c(O)c2I	96.6%
CC[C@H]1CN2CC[C@H]1C[C@H]2[C@H](O)c1cc(Cl)nc2ccc(OC)cc12	1.71%
COCCNCc1cccc(-c2ccc(CN(C(=O)NC3CCCCC3)C3CCN(Cc4ccccc4)CC3)cc2)c1	3.57%
COCCNCc1cccc(-c2cccc(CN(C(=O)Nc3ccccc3)C3CCN(Cc4ccccc4)CC3)c2)c1	2.07%
Cc1cc(N(C)C2CCN(C)CC2)nc(Nc2ccc(Br)cc2)n1	6.94%

Structure (SMILES)	inhibition
Cc1cc(NC(=O)[C@@H](Nc2ccc(C#N)c3ccccc23)C2CCCCC2)ccc1F	-0.16%
COc1ccc(OC)c(CNCC(O)c2cc(C(F)(F)F)cc(C(F)(F)F)c2)c1 (stereo not given)	6.21%
O=C(Cc1c(-c2ccccc2)[nH]c2ccccc12)NC1CCC(CN2CCC(c3c[nH]c4ccccc34)CC2)CC1 (stereo not given)	4%
CN(c1cc(NC(=O)c2ccc(F)cc2)ccn1)C1CCN(Cc2cccc(F)c2)CC1	6.07%
CN(C(=O)OCc1ccccc1)C1CCC(CCN2CCC3(CC2)C(=O)NCN3c2cccc(C(F)(F)F)c2)(c2ccccc2)CC1 (stereo not given)	1.12%
O=C(/C=C/c1ccc(Cl)c(Cl)c1)N1CCC(CN2CCC(c3c(Br)[nH]c4ccccc34)CC2)CC1	0.45%
Cc1ccc(CC(C)NC[C@H](O)c2cccc(Cl)c2)cc1 (stereo not given in full)	0.19% and 1.01%
O=C(/C=C/c1ccc(Cl)c(Cl)c1)Nc1cccc(CN2CCC(c3c[nH]c4ccc(O)cc34)CC2)c1	1.55%
Cn1cc(CN2CCC(CCOC(c3ccccc3)c3ccccc3)CC2)cn1	9.95%
CNC(=O)c1ccc2[nH]cc(C3CCN(CC4CCC(NC(=O)/C=C/c5ccccc5Cl)CC4)CC3)c2c1 (stereo not given)	9.61%
O=C(CC1CCCC1)N(CC1CCN(Cc2ccc(C(F)(F)F)cc2)CC1)c1ccc(N2CCOCC2)c(F)c1	10.9%
Cc1ccc(CC(C)NCC(O)c2cccc(C(F)(F)F)c2)cc1F (stereo not given)	6.24%
O=C(NC1CCC(CN2CCC(c3c[nH]c4ccccc34)CC2)CC1)c1[nH]c(=O)[nH]c(=O)c1F (stereo not given)	0.08%
CC[C@H]1CN2CC[C@@H]1C[C@H]2[C@H](O)c1cc(N2CCC(O)(c3ccc(Cl)cc3)CC2)nc2ccc(OC)cc12	1.34%
O=C(/C=C/c1ccc(Cl)c(Cl)c1)N1CCC(CN2CCC(c3c[nH]c4ccc(NS(=O)(=O)c5cccs5)cc34)CC2)CC1	5.86%
Cc1[nH]c2ccc(NS(C)(=O)=O)cc2c1C1CCN(CC2CCN(C(=O)/C=C/c3ccc(Cl)c(Cl)c3)CC2)CC1	1.08%
COc1nc(N)ncc1C(=O)NC1CN2CCC1CC2 (stereo not given)	6.98%
CC[C@H]1CN2CCc3cc(OC)c(OC)cc3[C@@H]2C[C@@H]1C[C@H]1NCCc2c1cc(OC)c(OC)c2Br	86.6%
O=C(/C=C/c1ccc(Cl)c(Cl)c1)N1CCC(CN2CCC(c3c[nH]c4cc5c(cc34)OCO5)CC2)CC1	4.93%
O=C(/C=C/c1cccs1)NC1CCC(CN2CCC(c3c[nH]c4ccccc34)CC2)CC1 (stereo not given)	5.22%
